Results: the supplement of paper PMC10811239

Experiments:
[1] = tested on: LEGO organoid PTCC (PTEN-/-; TP53-/-; CDKN2A-/-; CDKN2B-/-); experiment: bioluminescence (viable cell) signal fold change after vs before treatment, normalised to DMSO (ratio); higher = more tumour cell growth / less inhibition; conditions: 10 µM; treatment time 6 days
Method: (§1)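 Luc2-labelled iPSC-derived glioblastoma-like organoids (LEGOs, genotypes PT = PTEN-/-;TP53-/-, PTCC = plus CDKN2A/B-/-, PTN = plus NF1-/-) were treated with 10 uM drug for 6 days (applied every other day) at 37 C. Bioluminescence imaging was done before treatment and 2 days after the last dose. BLI signals were normalised to the DMSO control on the same day and then to the pre-treatment signal (N=3).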

[2] = tested on: LEGO organoid PTN (PTEN-/-; TP53-/-; NF1-/-); experiment: as above; conditions: 10 µM; treatment time 6 days
Method: as §1

Row | SMILES | bioluminescence [1] | bioluminescence [2]
1 | CCCCCOC(=O)Nc1nc(=O)n([C@@H]2O[C@H](C)[C@@H](O)[C@H]2O)cc1F [Capecitabine] | 1.71 | 6.04
2 | C[C@H](Cn1cnc2c(N)ncnc21)OCP(=O)(O)O [Tenofovir] | 3.69 | 1.12
3 | O=C1Nc2ccc(Cl)cc2[C@@](C#CC2CC2)(C(F)(F)F)O1 [Efavirenz] | 1.96 | 0.908
4 | Cc1c(C)c2c(c(C)c1O)CC[C@@](C)(CCC[C@H](C)CCC[C@H](C)CCCC(C)C)O2 [α-Vitamin E] | 1.41 | 2.48
5 | O=C(CCCN1CC=C(n2c(=O)[nH]c3ccccc32)CC1)c1ccc(F)cc1 [Droperidol] | 0.69 | 0.372
6 | Nc1[nH]c(=O)ncc1F [Fluorocytosine] | 1.01 | 1.26
7 | CCC(CC)O[C@@H]1C=C(C(=O)O)C[C@H](N)[C@H]1NC(C)=O [Oseltamivir acid] | 0.404 | 1.58
8 | CC(C)(S)[C@@H](N)C(=O)O [d-penicillamin] | 0.914 | 1.11
9 | CO/N=C(\C(=O)N[C@@H]1C(=O)N2C(C(=O)[O-])=C(CSc3nc(=O)c([O-])nn3C)CS[C@H]12)c1csc(N)n1.CO/N=C(\C(=O)N[C@@H]1C(=O)N2C(C(=O)[O-])=C(CSc3nc(=O)c([O-])nn3C)CS[C@H]12)c1csc(N)n1.O.O.O.O.O.O.O.[Na+].[Na+].[Na+].[Na+] [Ceftriaxone sodium] | 1.62 | 2.01
10 | C=CC(=O)N1CCC[C@@H](n2nc(-c3ccc(Oc4ccccc4)cc3)c3c(N)ncnc32)C1 [Ibrutinib] | 1.87 | 1.26
11 | C[C@@H]1COCCN1c1cc(C2([S@](C)(=N)=O)CC2)nc(-c2ccnc3[nH]ccc23)n1 [Ceralasertib] | 1.4 | 0.823
12 | Cl.Clc1cccc(Cl)c1NC1=NCCN1 [Clonidine hydrochloride] | 1.29 | 0.76
13 | COC(c1ccccc1)(c1ccccc1)[C@H](Oc1nc(C)cc(C)n1)C(=O)O [Ambrisentan] | 1.39 | 1.08
14 | CN(C)CCCN1c2ccccc2CCc2ccc(Cl)cc21.Cl [Clomipramine hydrochloride] | 0.71 | 1.5
15 | OC(Cn1cncn1)(Cn1cncn1)c1ccc(F)cc1F [Fluconazole] | 0.967 | 1.54
16 | CN(C)CCCN1c2ccccc2CCc2ccccc21.Cl [Imipramine hydrochloride] | 0.82 | 0.961
17 | N=C(N)NCCCC[C@@H]1NC(=O)CCSSC[C@@H](C(N)=O)NC(=O)[C@@H]2CCCN2C(=O)[C@H](Cc2c[nH]c3ccccc23)NC(=O)[C@H](CC(=O)O)NC(=O)CNC1=O [Eptifibatide] | 0.768 | 0.917
18 | CCCOc1ccc(S(=O)(=O)NCCC2CCCN2C)cc1-c1nc2c(CCC)nn(C)c2c(=O)[nH]1 (centres undefined) [Udenafil] | 1.32 | 1.09
19 | CC[C@@H]1/C=C(\C)C[C@H](C)C[C@H](OC)[C@H]2O[C@@](O)(C(=O)C(=O)N3CCCC[C@H]3C(=O)O[C@H](/C(C)=C/[C@@H]3CC[C@H](Cl)[C@H](OC)C3)[C@H](C)[C@@H](O)CC1=O)[C@H](C)C[C@@H]2OC [Pimecrolimus] | 0.535 | 0.347
20 | CC(C)Oc1ccc(-c2nc(-c3cccc4c3CC[C@@H]4NCCO)no2)cc1C#N [Ozanimod] | 0.828 | 0.741
21 | Cl.OC(CCN1CCCC1)(c1ccccc1)C1CCCCC1 (centres undefined) [Procyclidine hydrochloride] | 0.919 | 0.656
22 | CN(C)CCc1c[nH]c2ccc(CS(=O)(=O)N3CCCC3)cc12.O=C(O)CC(O)C(=O)O [Almotriptan Malate] | 0.868 | 0.959
23 | FC(F)(F)C(Cl)Br (centres undefined) [Anestan] | 0.664 | 1.3
24 | N[C@H]1CONC1=O [L-Cycloserine] | 1.26 | 0.884
25 | Cl.O.O=C1Cc2cc(CCN3CCN(c4nsc5ccccc45)CC3)c(Cl)cc2N1 [Ziprasidone hydrochloride monohydrate] | 1.05 | 0.716
26 | NC(=O)c1cnccn1 [Pyrazinamide] | 1.24 | 1.72
27 | Cc1nc2n(c(=O)c1CCN1CCC(c3noc4cc(F)ccc34)CC1)CCCC2O (centres undefined) [Paliperidone] | 0.722 | 0.593
